Results from PubChem BioAssay (EPA / NIEHS).
Results filed as inconclusive are left out. Active and inactive are the calls of the source. Rule for the calls: active = hit-call score of the fitted dose curve at least 0.9, where 1 is the maximum; inconclusive = response in the unintended direction; inactive = score below 0.9.

The compounds below were run against rat Thyrotropin Releasing Hormone Receptor (TRH), Trhr (gene 25570) (UniProt Q01717) (assay: NVS_GPCR_rTRH: NovaScreen (NVS) G Protein-Coupled Receptor Assay for rat Thyrotropin Releasing Hormone Receptor (TRH) (AID 2283329);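 note: hit means lower bound tracer signal versus DMSO baseline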).
Sequence of rat Thyrotropin Releasing Hormone Receptor (TRH), Trhr (gene 25570) (Q01717 whole entry, looked up): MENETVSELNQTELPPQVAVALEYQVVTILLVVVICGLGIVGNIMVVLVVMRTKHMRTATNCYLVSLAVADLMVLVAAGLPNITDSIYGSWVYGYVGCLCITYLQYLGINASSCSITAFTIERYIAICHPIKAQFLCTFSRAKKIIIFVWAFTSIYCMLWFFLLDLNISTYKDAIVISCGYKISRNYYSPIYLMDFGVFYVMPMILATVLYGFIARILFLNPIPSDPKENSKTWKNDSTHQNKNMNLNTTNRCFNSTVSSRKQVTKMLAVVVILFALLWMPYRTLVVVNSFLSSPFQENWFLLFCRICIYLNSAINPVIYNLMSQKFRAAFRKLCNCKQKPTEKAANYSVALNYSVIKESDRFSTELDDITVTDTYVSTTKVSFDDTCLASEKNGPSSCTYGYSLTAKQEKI
Experimental: NVS_GPCR_rTRH is a biochemical, single-readout assay that uses extracted gene-proteins from Rat forebrain membranes in a tissue-based cell-free assay. Measurements were taken 4 hours after chemical dosing in a 48-well plate.NVS_GPCR_rTRH is one of one assay component(s) measured or calculated from the NVS_GPCR_rTRH assay. It is designed to make measurements of radioligand binding, a form of binding reporter, as detected with scintillation counting signals by Filter-based radiodetection technology.Data from the assay component NVS_GPCR_rTRH was analyzed into 1 assay endpoint. This assay endpoint, NVS_GPCR_rTRH, was analyzed in the positive analysis fitting direction relative to DMSO as the negative control and baseline of activity. Using a type of binding reporter, loss-of-signal activity can be used to understand changes in the binding as they relate to the gene Trhr. Furthermore, this assay endpoint can be referred to as a primary readout, because the performed assay has only produced 1 assay endpoint. To generalize the intended target to other relatable targets, this assay endpoint is annotated to the gpcr intended target family, where the subfamily is rhodopsin-like receptor.
Binding assays used specific radioligands (tritiated, iodinated) with non-radioactive competitive displacement ligands in agonist or antagonist protocols (as indicated) and various reference compounds and inhibitors to titrate specific binding to receptors and transporters. Most enzyme assays (CYPs, kinases, phosphatases, proteases, HDACs) used recombinant protein and specific substrates (fluorescence mostly, some colorimetric and radioactive) and inhibitors, followed by a biochemical separation of substrate and product. All assays for the biochemical HTS were initially run in duplicate at a single concentration (10 uM for CYP450 assays and 25 uM for all others). […] Each assay was run with positive and negative controls, and concurrent controls on every plate. The follow-up (secondary) screen tested active chemical-pairs in concentration series, as well as a few additional assays not tested in the primary screen, some selected negative inactives, and several cases re-run in the concentration series for confirmatory purposes.

SMILES | outcome | AC50
CC(C)c1cccc(C(C)C)c1O | inactive | 
Cc1ccc2ccccc2c1C | inactive | 
C[C@]12CC[C@H](O)CC1=CC[C@@H]1[C@@H]2CC[C@]2(C)C(=O)CC[C@@H]12 | inactive | 
C=C(C)C(=O)[O][Sn]([CH2]CCC)([CH2]CCC)[CH2]CCC |  | 20.3 µM (active)
O=[N+]([O-])c1ccc(O)c([N+](=O)[O-])c1 | inactive | 
Cc1ccccc1C(=O)Nc1cccc(OC(C)C)c1 | inactive | 
COP(=O)(OC)O/C(=C\Cl)c1cc(Cl)c(Cl)cc1Cl | inactive | 
CC(C)C1CCC(Cc2ccc(Cl)cc2)C1(O)Cn1cncn1 (stereo not drawn) | inactive | 
O=C(OC1CCCCC1)c1ccccc1C(=O)OC1CCCCC1 | inactive | 
ClCC(Cl)CCl | inactive | 
C[C@H]1CCCC(=O)CCC/C=C/c2cc(O)cc(O)c2C(=O)O1 | inactive | 
C1CCC(NC2CCCCC2)CC1 | inactive | 
COc1ccc(C=O)cc1 | inactive | 
O=c1[nH]c(=O)[nH]c(=O)[nH]1 | inactive | 
COC(=O)c1sccc1S(=O)(=O)NC(=O)Nc1nc(C)nc(OC)n1 | inactive | 
Oc1cccc2cccnc12 | inactive | 
Cl/C=C/Cl | inactive | 
Clc1nc(Cl)nc(Cl)n1 | inactive | 
